# TDP1 block: qHTS Assay for Inhibitors of Tyrosyl-DNA Phosphodiesterase (TDP1). Tyrosyl-DNA phosphodiesterase 1 (Homo sapiens), Q9NUW8. recombinant TDP1, AlphaScreen DNA substrate cleavage. Potency, µM (top dose mostly 130 µM), for inactives: top-dose activity change, negative = inhibition, usual class: inhibitors. 350,000 compounds, 0.28% hits; also: potency is read from the fitted curve at half-maximal effect; % is scaled to controls: 0 for no effect and ±100 for the full control effect; nearly all actives have a fitted effect of over 40% in size
#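 Enzyme-compound mixtures sat 15 min at room temperature, followed by a 5 min reaction with 15 nM final substrate and 10 min with AlphaScreen beads. Recombinant human Tdp1 was used at 1 nM final.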
# JMJD2A Tudor inh: qHTS Assay for Inhibitors of JMJD2A-Tudor Domain; AID 504339, 2011; Lysine-specific demethylase 4A (Homo sapiens), O75164; AlphaScreen JMJD2A-Tudor / H3K4me3 peptide binding; Potency, µM (top dose mostly 114 µM), for inactives: at the highest dose activity change, negative = inhibition, most hits filed as inhibitors; 390,000 compounds, 4.4% hits; also: potency is read from the fitted curve at half-maximal effect; % is scaled to controls: 0 for no effect and ±100 for the full control effect; nearly all actives have a fitted effect of over 50% in size
# Target sequence (O75164 whole entry, looked up, the tested form may be a part): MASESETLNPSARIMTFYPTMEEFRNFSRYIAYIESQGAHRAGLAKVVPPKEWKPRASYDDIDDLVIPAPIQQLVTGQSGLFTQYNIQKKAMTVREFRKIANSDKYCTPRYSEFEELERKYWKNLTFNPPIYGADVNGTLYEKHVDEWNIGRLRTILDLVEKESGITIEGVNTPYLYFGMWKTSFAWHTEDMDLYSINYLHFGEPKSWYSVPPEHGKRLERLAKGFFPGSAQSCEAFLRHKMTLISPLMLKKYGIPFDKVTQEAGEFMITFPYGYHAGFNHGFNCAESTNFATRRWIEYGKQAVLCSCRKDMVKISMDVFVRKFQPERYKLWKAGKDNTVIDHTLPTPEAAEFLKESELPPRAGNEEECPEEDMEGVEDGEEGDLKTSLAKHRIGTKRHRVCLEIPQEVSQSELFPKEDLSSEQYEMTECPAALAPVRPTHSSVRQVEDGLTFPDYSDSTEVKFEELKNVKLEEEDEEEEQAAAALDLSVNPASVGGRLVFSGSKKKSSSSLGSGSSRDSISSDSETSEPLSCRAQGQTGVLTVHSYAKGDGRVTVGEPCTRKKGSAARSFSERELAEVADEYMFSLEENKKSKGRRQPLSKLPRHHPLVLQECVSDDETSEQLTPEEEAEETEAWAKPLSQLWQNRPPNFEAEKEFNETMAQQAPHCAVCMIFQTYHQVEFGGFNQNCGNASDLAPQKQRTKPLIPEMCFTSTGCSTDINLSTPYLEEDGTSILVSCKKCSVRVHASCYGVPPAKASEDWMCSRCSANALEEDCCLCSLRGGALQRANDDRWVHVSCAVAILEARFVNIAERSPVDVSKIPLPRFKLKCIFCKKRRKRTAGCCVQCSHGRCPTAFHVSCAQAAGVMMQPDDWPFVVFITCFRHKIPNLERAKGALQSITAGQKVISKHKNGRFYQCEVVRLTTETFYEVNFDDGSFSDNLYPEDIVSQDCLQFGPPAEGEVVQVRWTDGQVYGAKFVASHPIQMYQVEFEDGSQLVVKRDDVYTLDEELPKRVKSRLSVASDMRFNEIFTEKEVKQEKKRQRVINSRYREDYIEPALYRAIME
# HP1b chromo inh: HTS for Inhibitors of HP1-beta Chromodomain Interactions with Methylated Histone Tails. Potency, µM (series often up to 114 µM), inactives show at the highest dose activity change, negative = inhibition, hits mostly inhibitors. Chromobox protein homolog 1 (Homo sapiens), P83916. AlphaScreen HP1-beta / biotin-H3K9me3 peptide binding. 390,000 compounds, 0.56% hits; also: potency is read from the fitted curve at half-maximal effect; nearly all actives have a fitted effect of over 70% in size
#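 Compound inhibition of the preformed complex between 50 nM HP1-beta and 50 nM biotinylated H3K9me3 peptide was read by AlphaScreen. Buffer was PBS pH 7.4 with 0.01% Tween-20. Incubations ran 30 min at room temperature, with 10 ug/mL donor/acceptor beads.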
# BAZ2B inh: qHTS Assay for Inhibitors of BAZ2B; AlphaScreen BAZ2B-H3K14Ac peptide displacement; Potency, µM (titrated, usually from 114 µM), for the others: top-dose activity change, negative = inhibition, hits mostly inhibitors; 360,000 compounds, 4.4% hits; AID 504333, 2011; also: potency is read from the fitted curve at half-maximal effect; % is scaled to controls: 0 for no effect and ±100 for the full control effect; nearly all actives have a fitted effect of over 60% in size
#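 BAZ2B 50 nM plus b-H3(5-23)K14Ac 50 nM, PBS pH 7.4/0.01% Tween-20, 30 min RT; compound added (max 110 uM), 30 min RT; streptavidin donor/Ni-chelate acceptor beads 10 ug/mL final, 20 min dark; AlphaScreen read.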
# G9a inh-1: qHTS Assay for Inhibitors of Histone Lysine Methyltransferase G9a. Histone-lysine N-methyltransferase EHMT2 (Homo sapiens), Q96KQ7. G9a H3K9 monomethylation, AlphaScreen, 2 h. Potency, µM (series often up to 102 µM), inactives show at the highest dose activity, negative = inhibition, most hits filed as inhibitors. 350,000 compounds, 8.8% hits; also: potency is read from the fitted curve at half-maximal effect; % is scaled to controls: 0 for no effect and ±100 for the full control effect; nearly all actives have a fitted effect of over 75% in size
#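 Chemiluminescent proximity detection of H3K9 monomethylation, read after 10 min bead incubation in the dark. Reaction: 20 nM G9a, 500 nM biotin-H3K9 peptide, 20 uM SAM cofactor, 2 h, room temperature, following 15 min enzyme-compound preincubation.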
# Sfp PPTase inh: qHTS Assay for Inhibitors of Bacillus subtilis Sfp phosphopantetheinyl transferase (PPTase); AID 1490, 2009; Potency, µM, for inactives: largest response in the series, negative = inhibition, usual class: inhibitors; Biochemical Sfp PPTase activity, qHTS; 310,000 compounds, 3.5% hits;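 also: the enzyme is Sfp with the accession as filed and its product quenches rhodamine fluorescence; potency is read from the fitted curve at half-maximal effect; 0% = enzyme reaction without inhibitor and -100% = no enzyme wells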
#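 Sfp 15 nM + cpd, 15 min RT; start w/ rhodamine-CoA 5 uM, BHQ-2-YbbR 12.5 uM (final); 50 mM Hepes pH 7.6, 10 mM MgCl2, 0.01% NP-40, 0.01% BSA; read 525/598 nm at 0 and 30 min.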
# JMJD2E confirm: Confirmation qHTS Assay for Inhibitors of Human Jumonji Domain Containing 2E (JMJD2E); Recombinant JMJD2E, FDH-coupled NADH fluorescence (FDH is formaldehyde dehydrogenase); AID 2677, 2010; 140 compounds, 93% hits; Potency, µM (doses to about 56.8 µM), for inactives: at the top dose activity change, negative = inhibition, most hits filed as inhibitors; shares compounds with JMJD2A Tudor inh
# FDH inh: Counterscreen for JMJD2E Inhibitors: qHTS Assay for Inhibitors of Formaldehyde Dehydrogenase (FDH); shares compounds with JMJD2A Tudor inh; FDH enzyme assay, NADH fluorescence kinetic; Potency, µM (series often up to 56.7 µM), inactives show at the highest dose activity, negative = inhibition, hits mostly inhibitors; 140 compounds, 10% hits; AID 2680, 2010
# G9a inh-2: qHTS Assay for Inhibitors of Histone Lysine Methyltransferase G9a: Hit Confirmation; 370 compounds, 89% hits; G9a H3K9 monomethylation, AlphaScreen, 2 h; Potency, µM, most hits filed as inhibitors; shares compounds with JMJD2A Tudor inh; also: potency is read from the fitted curve at half-maximal effect; nearly all actives have a fitted effect of over 65% in size
# Starred values were filed as active, the others as inactive; ? = inconclusive; . = no result shown; [ ] = another dose, or the depositor's remark. This is a sample that favours compounds with a hit; in the whole collection about 12% have one here. Calls follow the shape of the dose curve; as a rule, active = well fitted curve in the direction sought with a large enough effect; inconclusive = small, poorly fitted or top-dose-only effect, or another doubt; inactive = no such curve, though single readings can be large; an effect the other way counts as inactive or inconclusive.
SMILES,TDP1 block,JMJD2A Tudor inh,HP1b chromo inh,BAZ2B inh,G9a inh-1,Sfp PPTase inh,G9a inh-2,others
COc1ccccc1NC(=O)c1c(NCc2ccc(C)o2)sc2c1CCCCC2,10%,45µM*,?,?,1.3µM*,.,3.6*,
COc1ccccc1C1=NNC(=NCc2ccccc2)SC1,5%,-15%,-5%,-32%,?,-71%,.,
c1ccc(-c2ccc3c(c2)NCCN3)cc1,.,45µM*,?,56µM*,?,-21%,0.56*,
COc1ccc(NC(=O)c2ccc(-c3ccc(C(C)=O)cc3)o2)cn1,1%,-27%,-19%,2%,1.6µM*,.,?,
O=[N+]([O-])c1cccc(-c2nnnn2-c2cccc(F)c2)c1,.,-22%,-21%,.,.,.,.,
COc1ccc(-c2csc(-c3ccccc3)n2)c(OC)c1,-7%,51%,169%,77%,38%,0%,.,
CCOC(=O)CC1=C(C(=O)OCC)C(c2cccs2)C(C#N)=C(N)O1 (stereo not drawn),-1%,-8%,20%,-39%,-29%[59 µM],-7%,.,
N#Cc1c(Cl)nsc1NC(=O)c1ccccc1,-4%,-9%,26%,-1%,?,13%,.,
COc1ccc(N2CCC(CNC(=O)Nc3cccc(OC)c3)C2)cc1 (stereo not drawn),12%,40µM*,16µM*,32µM*,?,-1%,1.6*,
Cc1ccc(NC(=O)CN(C)Cc2c(O)ccc3ccccc23)cc1,11%,79µM*,-12%,-33%,1.4µM*,-17%,0.63*,
O=C(Nc1sc2c(c1C(=O)Nc1cccc(Cl)c1)CCCC2)c1cccs1,3%[2.28 µM],71µM*,-19%,-35%,1.6µM*,.,4.1*,
CC(C)CSc1nc2c(c(=O)[nH]c(=O)n2C)n1CCc1ccccc1,1%,-18%,24%,16%,4%[59 µM],2%,.,
O=C(CCNC(=O)c1ccc(Br)cc1)NCc1ccncc1,0%,0%,16%,-6%,-19%,.,.,
CCOC(=O)c1cnc(-n2nc(C)cc2C)nc1Nc1ccc(N(C)C)cc1,5%,1.1µM*,?,1.8µM*,0.89µM*,-12%,1.6*,
c1ccc(Oc2cccc(OCCn3cncn3)c2)cc1,-7%,25µM*,-55%,40µM*,1.8µM*,-6%,28*,
CCN(Cc1ccncc1)Cc1c(O)ccc2ccccc12,8%,79µM*,?,-29%,1.4µM*,-3%,0.36*,
CCN(CC)c1ccc(NC(=O)c2cncc(Br)c2)cc1,7%,50µM*,?,35µM*,?,-15%,3.5*,
O=C(c1cc(Cl)ccc1O)N1CCN(S(=O)(=O)Cc2ccccc2)CC1,4%,1%,36%,.,.,.,.,
Cn1c(SCC(=O)NCc2ccccc2)nnc1-c1ccc(NC(=O)CCc2ccccc2)cc1,0%,-13%,20%,?,?,14%,11*,
CCOC(=O)C1CCN(Cc2ccc(O)c3ncccc23)CC1,8%,10µM*,-12%,4µM*,4µM*,11%,.,JMJD2E confirm=13µM*;FDH inh=?
COc1ccccc1C(=O)Nc1ccc(-c2nnc(SCC(=O)O)n2C)cc1,5%,100µM*,30%,?,?,7%,8*,
Cc1nonc1CN(C)C(=O)CC1C(=O)NCCN1Cc1ccccc1C(F)(F)F (stereo not drawn),4%,-19%,26%,-33%,-47%,16%,.,
COc1ccc(N2CCC(CNC(=O)Nc3ccc(Cl)cc3)C2)cc1 (stereo not drawn),7%,?,?,-34%,0.71µM*,-1%,0.5*,
O=C(CSc1n[nH]c(-c2ccco2)n1)Nc1ccccc1,-13%,-21%,6%,-35%,-48%,.,.,
Cc1nc(-c2ccc(S(=O)(=O)Nc3ccc(C#N)cc3)cc2)co1,2%,-18%,14%[57 µM],-8%,4%[59 µM],.,.,
SMILES,TDP1 block,JMJD2A Tudor inh,HP1b chromo inh,BAZ2B inh,G9a inh-1,Sfp PPTase inh,G9a inh-2,others
COc1ccc(NS(=O)(=O)c2ccc(N3C(=O)CCC3=O)cc2)cc1,2%,-14%,36%,7%,-10%[12.7 µM],16%,.,
COc1ccc(/C(O)=C2/C(=O)C(=O)N(c3ccccn3)C2c2ccc(C(C)C)cc2)cc1 (stereo not drawn),.,-22%,40%,-3%,?,8%,.,
Cc1ccnc(Sc2ccc([N+](=O)[O-])cc2[N+](=O)[O-])n1,5%,-36%,-11%,?,-45%[59 µM],7%,.,
Cc1ccc(NC(=O)/C(C#N)=C\c2ccc(-c3ccc(Cl)cc3)o2)c(C)c1,2%[12.3 µM],-17%,-2%,-12%,2%[59 µM],.,.,
COc1ccc(OC)c(NC(=O)c2c(NCc3ccc(C)o3)sc3c2CCCCC3)c1,9%,35µM*,?,-37%,1.6µM*,.,5.1*,
COc1ccc(CCNC(=O)CCCn2c(=O)c3cccn3c3ccc(F)cc32)cc1OC,3%,7%,39%,-37%,2%[59 µM],.,.,
CCOC(=O)c1c[nH]c2cc(OCC(C)C)c(OCC(C)C)cc2c1=O,.,.,.,.,-21%[12.7 µM],16%,.,
CCN(CC)C(=O)C1CCN(Cc2cccc(OCc3ccccc3)c2)CC1,-5%,50µM*,56µM*,35µM*,2.8µM*,-5%,28*,
Cc1c(NC(=O)COC(=O)/C=C/c2cccc(Br)c2)c(=O)n(-c2ccccc2)n1C,0%[56.1 µM],0%,25%,7%,1%[2.33 µM],.,.,

# High-throughput results: PubChem, National Center for Advancing Translational Sciences (NCATS)
